Test results reported in PubChem BioAssay AID1159580 (chemical genetic matrix, 2015).
Screen size: about 5,500 compounds; about 2,000 (36%) were called active. Roughly 18% stayed inconclusive and do not appear here. No stated cut-off is given here; in the data, active means normalized growth mostly below about 0.91 (no sharp cut-off); inconclusive means no clear call, values can overlap the other calls; inactive means mostly above about 0.92. This is one part of the list.

Experiment: chemical genetic growth profiling, strain panel (AID 1159580);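 further: tested at 20 µM; growth read once vehicle control cultures reached saturation at 30 °C; 1 = growth at the plate median or of vehicle wells; lower values mean less growth of the strain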
Conditions: growth OD

Measured: normalized growth

COC(=O)[C@H]1[C@H]2C[C@H]3c4[nH]c5cc(OC)ccc5c4CCN3C[C@H]2C[C@@H](OC(=O)c2cc(OC)c(OC)c(OC)c2)[C@@H]1OC
inactive: S. cerevisiae deletion strains, locus YKL009W, strain mrt4, active compounds read low 0.991 | S. cerevisiae deletion strains, locus YKL068W, active compounds read low 0.995 | S. cerevisiae deletion strains, locus YKL085W, strain MDH1 (second series), active compounds read low 1 | S. cerevisiae deletion strains, locus YKL085W, strain MDH1, active compounds read low 1 | S. cerevisiae deletion strains, locus YKL160W, strain elf1, active compounds read low 0.995 | S. cerevisiae deletion strains, locus YKR001C, strain vps1, active compounds read low 1.01 | S. cerevisiae deletion strains, locus YKR026C, strain gcn3, active compounds read low 0.994 | S. cerevisiae deletion strains, locus YKR091W, strain srl3, active compounds read low 1.02 | S. cerevisiae deletion strains, locus YLL001W, strain dnm1, active compounds read low 1.03 | S. cerevisiae deletion strains, locus YLL026W, active compounds read low 1.02 | S. cerevisiae deletion strains, locus YLL041C, strain sdh2, active compounds read low 1.01 | S. cerevisiae deletion strains, locus YLR027C, strain aat2, active compounds read low 1.01 | S. cerevisiae deletion strains, locus YLR039C, strain RIC1, active compounds read low 0.971 | S. cerevisiae deletion strains, locus YLR058C, strain SHM2, active compounds read low 0.992 | S. cerevisiae deletion strains, locus YLR102C, strain apc9, active compounds read low 0.981 | S. cerevisiae deletion strains, locus YLR113W, strain HOG1, active compounds read low 0.988 | S. cerevisiae deletion strains, locus YLR221C, strain rsa3, active compounds read low 1 | S. cerevisiae deletion strains, locus YLR258W, strain gsy2, active compounds read low 1.01 | S. cerevisiae deletion strains, locus YLR262C, strain YPT6 (second series), active compounds read low 1 | S. cerevisiae deletion strains, locus YLR262C, strain YPT6, active compounds read low 1 | S. cerevisiae deletion strains, locus YLR268W, strain sec22, active compounds read low 0.987 | S. cerevisiae deletion strains, locus YLR320W, strain mms22, active compounds read low 1.01 | S. cerevisiae deletion strains, locus YLR330W, strain CHS5, active compounds read low 0.992 | S. cerevisiae deletion strains, locus YLR342W, strain FKS1 (second series), active compounds read low 1.04 | S. cerevisiae deletion strains, locus YLR342W, strain FKS1, active compounds read low 1.01 | S. cerevisiae deletion strains, locus YLR357W, strain rsc2, active compounds read low 1 | S. cerevisiae deletion strains, locus YLR370C, strain arc18, active compounds read low 1.01 | S. cerevisiae deletion strains, locus YLR371W, strain rom2, active compounds read low 1 | S. cerevisiae deletion strains, locus YLR384C, strain iki3, active compounds read low 0.998 | S. cerevisiae deletion strains, locus YLR418C, strain cdc73, active compounds read low 0.998 | S. cerevisiae deletion strains, locus YML016C, strain PPZ1, active compounds read low 0.998 | S. cerevisiae deletion strains, locus YML032C, strain rad52, active compounds read low 0.991 | S. cerevisiae deletion strains, locus YML120C, strain ndi1, active compounds read low 1.01 | S. cerevisiae deletion strains, locus YML124C, strain tub3, active compounds read low 1.01 | S. cerevisiae deletion strains, locus YMR058W, strain fet3, active compounds read low 1.01 | S. cerevisiae deletion strains, locus YMR078C, strain ctf18, active compounds read low 1 | S. cerevisiae deletion strains, locus YMR125W, strain sto1, active compounds read low 1.02 | S. cerevisiae deletion strains, locus YMR129W, active compounds read low 0.999 | S. cerevisiae deletion strains, locus YMR205C, strain PFK2, active compounds read low 1.02 | S. cerevisiae deletion strains, locus YMR223W, strain ubp8, active compounds read low 1.02 | S. cerevisiae deletion strains, locus YMR231W, strain pep5, active compounds read low 1.01 | S. cerevisiae deletion strains, locus YMR263W, strain SAP30, active compounds read low 0.98 | S. cerevisiae deletion strains, locus YMR307W, strain GAS1, active compounds read low 1.16 | S. cerevisiae deletion strains, locus YNL067W, strain RPL9B, active compounds read low 0.961 | S. cerevisiae deletion strains, locus YNL071W, strain lat1, active compounds read low 1.02 | S. cerevisiae deletion strains, locus YNL128W, strain TEP1, active compounds read low 0.954 | S. cerevisiae deletion strains, locus YNL153C, strain GIM3, active compounds read low 0.99 | S. cerevisiae deletion strains, locus YNL183C, strain NPR1, active compounds read low 0.909 | S. cerevisiae deletion strains, locus YNL209W, strain ssb2, active compounds read low 1.01 | S. cerevisiae deletion strains, locus YNL233W, strain BNI4, active compounds read low 0.981 | S. cerevisiae deletion strains, locus YNL248C, strain rpa49, active compounds read low 1 | S. cerevisiae deletion strains, locus YNL250W, strain rad50, active compounds read low 0.985 | S. cerevisiae deletion strains, locus YNL271C, strain bni1, active compounds read low 1.02 | S. cerevisiae deletion strains, locus YNL298W, strain CLA4, active compounds read low 0.996 | S. cerevisiae deletion strains, locus YNL307C, strain MCK1, active compounds read low 0.987 | S. cerevisiae deletion strains, locus YNL322C, strain KRE1 (second series), active compounds read low 1.01 | S. cerevisiae deletion strains, locus YNL322C, strain KRE1, active compounds read low 1 | S. cerevisiae deletion strains, locus YNR049C, strain mso1, active compounds read low 1.02 | S. cerevisiae deletion strains, locus YNR052C, strain pop2, active compounds read low 0.995 | S. cerevisiae deletion strains, locus YOL012C, strain htz1 2.11 | S. cerevisiae deletion strains, locus YOL147C, strain pex11, active compounds read low 0.984 | S. cerevisiae deletion strains, locus YOR001W, strain rrp6, active compounds read low 1.01 | S. cerevisiae deletion strains, locus YOR061W, strain CKA2, active compounds read low 0.998 | S. cerevisiae deletion strains, locus YOR069W, strain VPS5, active compounds read low 1 | S. cerevisiae deletion strains, locus YOR070C, strain gyp1, active compounds read low 1.02 | S. cerevisiae deletion strains, locus YOR080W, strain dia2, active compounds read low 1.01 | S. cerevisiae deletion strains, locus YOR083W, strain WHI5, active compounds read low 0.987 | S. cerevisiae deletion strains, locus YOR106W, strain vam3, active compounds read low 1 | S. cerevisiae deletion strains, locus YOR136W, strain idh2, active compounds read low 0.997 | S. cerevisiae deletion strains, locus YOR144C, strain elg1, active compounds read low 1.01 | S. cerevisiae deletion strains, locus YOR184W, strain ser1, active compounds read low 1.01 | S. cerevisiae deletion strains, locus YOR231W, strain MKK1, active compounds read low 0.948 | S. cerevisiae deletion strains, locus YOR265W, strain rbl2, active compounds read low 1.02 | S. cerevisiae deletion strains, locus YOR270C, strain vph1, active compounds read low 1.08 | S. cerevisiae deletion strains, locus YOR290C, strain snf2, active compounds read low 0.971 | S. cerevisiae deletion strains, locus YOR316C, strain cot1, active compounds read low 0.989 | S. cerevisiae deletion strains, locus YPL051W, strain arl3, active compounds read low 0.977 | S. cerevisiae deletion strains, locus YPL055C, strain LGE1, active compounds read low 0.978 | S. cerevisiae deletion strains, locus YPL078C, strain atp4, active compounds read low 1 | S. cerevisiae deletion strains, locus YPL106C, strain sse1, active compounds read low 0.999 | S. cerevisiae deletion strains, locus YPL240C, strain hsp82, active compounds read low 1.03 | S. cerevisiae deletion strains, locus YPL256C, strain CLN2, active compounds read low 0.977 | S. cerevisiae deletion strains, locus YPR119W, strain clb2, active compounds read low 0.994 | S. cerevisiae deletion strains, locus YPR141C, strain kar3, active compounds read low 1.01 | S. cerevisiae deletion strains, locus YPR163C, strain tif3, active compounds read low 0.989 | S. cerevisiae deletion strains, locus YPR167C, strain met16, active compounds read low 0.998 | S. cerevisiae deletion strains, strain wtn01, active compounds read low 0.992 | S. cerevisiae strains, strain wild type, active compounds read low 1
